# Assay results as given in PubChem BioAssay (Tox21).
# Inconclusive results are not listed. Unmarked numbers belong to inactive results. Calls come from the whole dose curve; as a rule, active = well fitted cell-killing curve with a large enough effect in the repeat runs; inconclusive = weak or mixed curves, or effect the other way; inactive = flat fitted curve, though single readings scatter.
# Assay: qHTS assay to identify small molecule antagonists of the retinoid acid receptor (RAR) signaling pathway - cell viability counter screen (AID 1159551); note: nearly all actives have a fitted effect of over 35% in size
# Conditions: C3RL4 cells viability, ATP luminescence (CellTiter-Glo), 6 h; series mostly up to 92.4 µM; activity change, negative = cytotoxicity: at the top concentration
# Method in brief: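 Following overnight attachment, C3RL4 reporter cells received DMSO-dissolved compounds and then retinol (1 uM final). Six hours later at 37 C, ATP content was measured by CellTiter-Glo luminescence.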
# % is set by controls: 0 for no effect and ±100 for the full control effect.
row,SMILES,"activity change, negative = cytotoxicity"
1,OCCN1C[C@H](O)[C@@H](O)[C@H](O)[C@H]1CO,0.347% [at 42.5 µM]
2,CC(C)CCCC(C)CCCC(C)CCCCC(C)CCCC(C)CCCC(C)C (stereo unspecified),3.36% [at 42.5 µM]
3,C=CCn1c(=O)n([C@@H]2O[C@H](CO)[C@@H](O)[C@H]2O)c2nc(N)[nH]c(=O)c21,0.824% [at 42.5 µM]
4,CCCCCCCCCCC1CO1 (stereo unspecified),-0.503%
5,c1ccc(CCCc2ccccn2)cc1,-2.01%
6,CC(C)c1cccc(O)c1,-0.501%
7,Cc1ccccc1C(=O)O,2.14%
8,COc1cccc(Br)c1,3.23%
9,C=CCSCC1Nc2cc(Cl)c(S(N)(=O)=O)cc2S(=O)(=O)N1 (stereo unspecified),0.777% [at 42.5 µM]
10,NCC[C@H](O)C(=O)N[C@@H]1C[C@H](N)[C@@H](O[C@H]2O[C@H](CN)[C@@H](O)[C@H](O)[C@H]2O)[C@H](O)[C@H]1O[C@H]1O[C@H](CO)[C@@H](O)[C@H](N)[C@H]1O,2.52% [at 0.349 µM]
11,CO,4.69%
